KCNQ2 pot = enhances the rat KCNQ2 potassium channel. CHO-K1 KCNQ2, FluxOR thallium flux fluorescence; active compounds read high. B-score at 10 µM. 0.54% of 310,000 active. AID 2239;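 active = fluorescence ratio B-score at least 3 SD of library B-scores, with initial fluorescence B-score within 3 of them, cut at about 5.3 in these data; same plate scores as AID 2156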;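 also: B-score of peak minus minimum over baseline fluorescence ratio after K+ and Tl+ stimulus; positive B-score means potentiation of KCNQ2 with more thallium influx and brighter signal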
KCNQ2 block = blocks the rat KCNQ2 potassium channel; O88943; CHO-K1 KCNQ2, FluxOR thallium flux, 20 min; active compounds read low; B-score at 10 µM; 1.1% of 310,000 active; AID 2156;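 active = fluorescence ratio B-score at most minus 3 library SDs, with starting brightness B-score within 2 library SDs, cut at about -5.5 in these data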
Kir21 confirm = confirmation of mouse Kir2.1 potassium channel inhibitors; shares compounds with KCNQ2 pot; Kir2.1-expressing cells, FluxOR thallium flux fluorescence; active compounds read low; Tl flux remaining, % of negative control (active compounds read low), % at 10 µM; 41% of 2,300 active; AID 2032;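 active = Primary-screen hit whose thallium flux fell at least 3 control SD below untreated wells in both duplicates, with normal baseline fluorescence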;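 also: 0% = blank wells without stimulus and 100% = stimulated no-compound controls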
HEK293 ctr = counter-screen for Kir2.1 inhibitors: effect in parental HEK293 cells. FluxOR thallium flux fluorescence; 0% = unstimulated blank wells. 19% of 2,300 active. shares compounds with KCNQ2 pot. FluxOR signal as % of negative control (100 = no effect), % at 10 µM;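 active = dye signal at least 3 control SD above or below untreated wells in both duplicates, raw fluorescence within 3, either direction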;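 also: percent is based on the flux ratio of peak minus minimum fluorescence over baseline F0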
CHO-K1 Tl ctr = counter-screen for KCNQ2 potentiators: effect in parental CHO-K1 cells; shares compounds with KCNQ2 pot; FluxOR thallium flux fluorescence; zero = vehicle mean+3SD, 100% = vehicle-minus-blank window; activity increase over 3SD of controls, % at 10 µM; 43% of 1,200 active; AID 2282;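 active = signal rise of at least 3 SD above the untreated control mean, in both duplicate wells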;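 also: counter screen of KCNQ2 potentiator hits so any rise reflects channel-independent effects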
KCNQ1 sel pot = human KCNQ1 counter-target activity of KCNQ2 potentiators | CHO KCNQ1 stable, FluxOR thallium flux fluorescence; beyond 3SD, as % of vehicle-control signal | activation over 3SD threshold, % at 10 µM | 28% of 1,200 active | shares compounds with KCNQ2 pot;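 active = fluorescence ratio rise of at least 3 SD of vehicle wells above their mean, in both replicate wells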;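 also: 0% = vehicle mean plus 3 SD and 100% = vehicle minus unstimulated blank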
Target sequence (P51787 whole entry, looked up): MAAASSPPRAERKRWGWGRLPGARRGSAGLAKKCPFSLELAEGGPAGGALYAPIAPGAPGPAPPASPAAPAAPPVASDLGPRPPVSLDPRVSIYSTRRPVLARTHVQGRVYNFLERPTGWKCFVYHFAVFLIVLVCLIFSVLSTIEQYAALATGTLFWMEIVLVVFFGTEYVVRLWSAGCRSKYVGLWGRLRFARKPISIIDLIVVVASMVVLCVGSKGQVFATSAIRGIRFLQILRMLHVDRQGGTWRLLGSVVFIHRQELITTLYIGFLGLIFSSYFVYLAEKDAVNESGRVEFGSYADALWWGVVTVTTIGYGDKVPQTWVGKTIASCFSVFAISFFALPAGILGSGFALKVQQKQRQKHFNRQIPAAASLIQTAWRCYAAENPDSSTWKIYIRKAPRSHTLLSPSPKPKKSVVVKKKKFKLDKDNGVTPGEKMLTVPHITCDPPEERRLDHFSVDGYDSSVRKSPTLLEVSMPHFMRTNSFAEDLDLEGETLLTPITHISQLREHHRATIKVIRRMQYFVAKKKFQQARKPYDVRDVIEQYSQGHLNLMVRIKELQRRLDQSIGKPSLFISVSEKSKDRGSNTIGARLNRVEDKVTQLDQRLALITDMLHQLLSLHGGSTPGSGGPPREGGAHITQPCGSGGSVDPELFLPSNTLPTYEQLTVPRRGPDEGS
KCNQ2 pot confirm = confirmation of rat KCNQ2 potassium channel potentiators. shares compounds with KCNQ2 pot. CHO-KCNQ2 cells, FluxOR thallium flux fluorescence. potentiation, less the hit threshold, % at 10 µM. 68% of 1,200 active;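 active = fluorescence ratio rising 3 SD or more over the vehicle control mean in both replicates, plus primary screen hit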;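 also: peak minus minimum thallium fluorescence divided by baseline after K/Tl stimulus; 0% = vehicle mean plus 3 SD and 100% = vehicle minus unstimulated blank difference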
Kir2-1 sel = selectivity of KCNQ2 potentiators: effect on mouse Kir2.1; shares compounds with KCNQ2 pot; 2% of 1,200 active; HEK293 Kir2.1, FluxOR thallium flux fluorescence; activity over 3SD threshold, % at 10 µM;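 active = fluorescence ratio rise of at least 3 SD above the vehicle-control mean, seen in both replicates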;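 also: 0% = vehicle mean plus 3 SD and 100% = vehicle minus no-stimulus blank window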
KCNQ2 W236L MoA = rat KCNQ2 W236L mutant potentiation by KCNQ2 potentiators; shares compounds with KCNQ2 pot; current increase over 3SD of negative controls (%), active compounds read high, % at 25 µM; AID 2558; CHO KCNQ2-W236L, automated patch clamp current; 10% of 940 active;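 active = current increase at least 3 SD of the untreated controls above them in both duplicate recordings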
* hit, by the source's call; i = inactive; nt = not tested or not shown. An excerpt weighted towards active compounds, which were near 1.6% of everything screened.

SMILES | KCNQ2 pot | KCNQ2 block | Kir21 confirm | HEK293 ctr | others
Cc1ccc(-n2cccc2/C=C2/C(=N)N3C(=NC2=O)SN=C3S(C)(=O)=O)cc1 | nt | i | nt | nt
CCOC(=O)N(NC(=O)C(O)(C(C)C)C(C)C)c1ccccc1 | nt | i | nt | nt
CC12CCC(=O)N1C(C(=O)O)Cc1c2[nH]c2ccccc12 (centres undefined) | nt | i | nt | nt
O=C(c1nc2ccccn2c1CN1CCCC(OCc2ccccc2)C1)N1CCCC1 (centres undefined) | 2.18 | i | nt | nt
CC(=O)c1c(N2CCCC2)[nH]c(-c2ccccc2)nc1=S | 1.93 | i | nt | nt
CC(C)C(=O)NCCc1nc(-c2ccc(Cl)cc2)no1 | 0.92 | i | nt | nt
CC(=O)Nc1ccccc1OCC(=O)NC(C)c1ccccc1 (centres undefined) | 0.9 | i | nt | nt
COc1cc2c(cc1OC)C(C)N(C(=O)c1cccs1)CC2 (centres undefined) | nt | i | nt | nt
C=C1CCN([C@@H](CC(C)C)C(=O)NCc2ccc(Cl)c(Cl)c2)S(=O)(=O)c2ccccc21 | nt | i | nt | nt
Cc1nc(C)c(-c2csc(Nc3ccccn3)n2)s1 | 5.72* | i | i | i | CHO-K1 Tl ctr=-14.2;KCNQ1 sel pot=14.6*;KCNQ2 pot confirm=26.2*;Kir2-1 sel=-28.4;KCNQ2 W236L MoA=40.2%*
CCc1nc(SCC(=O)c2ccccc2)c2c(=O)n(C)c(=O)n(C)c2n1 | 5.4* | i | i | i | CHO-K1 Tl ctr=-24.8;KCNQ1 sel pot=-18.9;KCNQ2 pot confirm=5.8*;Kir2-1 sel=-23.1;KCNQ2 W236L MoA=i
Cc1cc(N=Cc2cc(Br)ccc2O)no1 | 9.12* | i | i | i | CHO-K1 Tl ctr=-17.5;KCNQ1 sel pot=-7.0;KCNQ2 pot confirm=0.8*;Kir2-1 sel=-21.7;KCNQ2 W236L MoA=i
COc1ccc(OC)c(NC(=O)c2ccccc2N(Cc2ccccc2)S(C)(=O)=O)c1 | nt | i | nt | nt
COc1ccc(CNC(=O)CN(Cc2ccccc2F)C(=O)c2csnn2)cc1 | 0.73 | i | nt | nt
CCn1c(CC(=O)Nc2ccc(C)cc2)nnc1SCC(=O)NCc1ccccc1 | nt | i | nt | nt
O=C1NC(=S)SC1=C1CCCCCC1 | 23.1* | i | i | 357.0%* | CHO-K1 Tl ctr=39.5*;KCNQ1 sel pot=7.2*;KCNQ2 pot confirm=57.2*;Kir2-1 sel=-25.8;KCNQ2 W236L MoA=i
O=C(CNCC1CCCCC1)Nc1ccc(OC(F)(F)F)cc1 | 15.2* | i | i | i | CHO-K1 Tl ctr=0.6*;KCNQ1 sel pot=-16.9;KCNQ2 pot confirm=35.0*;Kir2-1 sel=-33.6;KCNQ2 W236L MoA=i
NC1=NC(=O)C2(COC(c3cccnc3)OC2)S1 (centres undefined) | 0.51 | i | nt | nt
NC(=O)C1CCN(c2nc3c(S(=O)(=O)c4ccccc4)nnn3c3ccccc23)CC1 | 0.1 | i | nt | nt
CCCCOc1ccc(C(=O)NCC(=O)NCC(c2ccc(OC)cc2)N2CCCC2)cc1 (centres undefined) | nt | i | nt | nt
COc1cc(NC(=O)c2ccccc2)cc(OC)c1 | 16.6* | i | i | i | CHO-K1 Tl ctr=-15.9;KCNQ1 sel pot=-11.7;KCNQ2 pot confirm=30.1*;Kir2-1 sel=-34.5;KCNQ2 W236L MoA=i
COc1cc(OC)c(C2NC(=O)CCC2[N+](=O)[O-])cc1OC (centres undefined) | nt | i | nt | nt
Cc1nc2nc(CCNS(=O)(=O)c3ccc(Cl)cc3)cn2nc1C | 0.61 | i | nt | nt
O=C(Cn1cc(S(=O)(=O)N2CCN(c3ccccc3F)CC2)c2ccccc2c1=O)NCCCN1CCCCCC1 | 0.11 | i | nt | nt
O=C(NC(=S)Nc1ccc(Cl)cc1)c1cncc(Br)c1 | 2.85 | i | nt | nt
SMILES | KCNQ2 pot | KCNQ2 block | Kir21 confirm | HEK293 ctr | others
O=C(CSc1nc(-c2ccccc2)cs1)NCCN1C(=O)CSC1=O | nt | i | nt | nt
COc1cc(Cl)c(C)cc1NC(=O)CC1CCCC1 | 5.79* | i | i | i | CHO-K1 Tl ctr=-9.0;KCNQ1 sel pot=-17.8;KCNQ2 pot confirm=24.2*;Kir2-1 sel=-31.8;KCNQ2 W236L MoA=i
O=c1[nH][nH]c(-c2ccccc2)c1C=Nc1ccc(OC(F)(F)F)cc1 | 0.09 | i | nt | nt
O=C(Nc1cn(-c2ccccc2)nc1-c1ccc(Cl)cc1)c1ccccc1 | nt | i | nt | nt
O=C(c1ccco1)N1CCCN(Cc2nc(-c3ccc4c(c3)OCO4)no2)CC1 | 1.57 | i | nt | nt
COc1cc2c(cc1OC)CN(c1ccc3ccccc3n1)CC2 | nt | i | 55.5%* | 132.0%*
Cc1ccccc1Nc1nc(NCc2ccco2)c2ccccc2n1 | -6.26 | -6.26* | 15.5%* | i
Cc1ccc(SCC(=O)Nc2nnc(-c3ccco3)o2)cc1 | 5.56* | i | nt | nt | CHO-K1 Tl ctr=-2.2;KCNQ1 sel pot=-16.3;KCNQ2 pot confirm=-19.8;Kir2-1 sel=-43.2
CCN(CCNCC(O)COc1ccccc1C(C)C)c1cccc(C)c1 (centres undefined) | nt | i | 33.0%* | i
CCOC(=O)C1CCN(Cc2cccc(OCc3ccccc3)c2)CC1 | nt | i | 20.5%* | i
Cc1occc1C(=O)Nc1ccc2ccccc2c1 | 13.1* | i | i | i | CHO-K1 Tl ctr=105.1*;KCNQ1 sel pot=-17.0;KCNQ2 pot confirm=60.1*;Kir2-1 sel=-29.9;KCNQ2 W236L MoA=i
Cc1ccc(C2(C)NC(=O)N(CC(=O)Nc3ccc(Cl)c(S(=O)(=O)N4CCCCC4)c3)C2=O)cc1 (centres undefined) | nt | i | nt | nt
CCN(CC)S(=O)(=O)c1ccc2c(c1)nc(-c1ccccn1)n2C | 0.11 | i | nt | nt
COc1ccc(S(=O)(=O)N2CCC(C(=O)Nc3cc(Cl)ccc3N3CCOCC3)CC2)cc1OC | 0.4 | i | nt | nt
CCOc1ccc(CNC(=O)c2ccc3c(c2)N(CC)CCS3)cc1 | nt | i | nt | nt
O=C(Nc1sc2c(c1C(=O)O)CCC2)c1ccccc1 | 1.41 | i | nt | nt
COc1ccc(/C=N/N=C/c2ccc(OC)c(OC)c2)cc1OC | 0.43 | i | nt | nt
CN(Cc1ccc(F)cc1)C(=O)COc1ccccc1-c1ccccc1 | nt | i | nt | nt
CC(C)(C)NS(=O)(=O)c1ccc(CCC(=O)NCc2cccnc2)cc1 | 0.32 | i | nt | nt
CCCc1nc(SCC(=O)N2CCN(c3ccccc3)CC2)c2c(=O)n(C)c(=O)n(C)c2n1 | 2.87 | i | nt | nt
CC1CCCC(C)N1C(=O)COC(=O)Cc1ccc(Cl)cc1 (centres undefined) | nt | i | nt | nt
CC(=O)N1CCC(=NNC(=O)c2cccs2)CC1 | nt | i | nt | nt
O=C(N1CCOCC1)N(CCN1CCOCC1)Cc1cccc2ccccc12 | nt | i | nt | nt
CC(=O)Nc1ccc(S(=O)(=O)NCCC(=O)Nc2cc(C)ccn2)cc1 | 0.78 | i | nt | nt
CC(C)c1ccc(C(C)NCCS(=O)(=O)c2ccc(Cl)cc2)cc1 (centres undefined) | nt | i | 56.5%* | i
O=C(Nc1cccnc1)Nc1cccc(F)c1 | 6.66* | i | i | i | CHO-K1 Tl ctr=2.5*;KCNQ1 sel pot=7.3*;KCNQ2 pot confirm=16.5*;Kir2-1 sel=-20.7;KCNQ2 W236L MoA=18.4%*

Screens as filed in PubChem BioAssay.
